What follows are compounds tested against MAP kinase-activated protein kinase 3 (Homo sapiens) (UniProt Q16644). Settings: at 1 µM.
Sequence of MAP kinase-activated protein kinase 3 (Homo sapiens) (Q16644 whole entry, looked up): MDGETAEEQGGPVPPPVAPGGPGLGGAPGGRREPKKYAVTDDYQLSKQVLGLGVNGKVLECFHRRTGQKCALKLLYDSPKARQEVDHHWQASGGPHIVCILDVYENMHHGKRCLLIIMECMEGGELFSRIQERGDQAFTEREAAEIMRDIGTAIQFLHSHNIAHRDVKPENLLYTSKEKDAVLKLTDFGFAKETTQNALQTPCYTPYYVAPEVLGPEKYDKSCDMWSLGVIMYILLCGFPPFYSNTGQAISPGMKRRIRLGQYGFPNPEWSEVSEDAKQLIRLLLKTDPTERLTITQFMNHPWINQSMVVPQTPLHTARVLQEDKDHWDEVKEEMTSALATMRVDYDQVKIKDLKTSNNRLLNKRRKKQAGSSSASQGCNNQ

SMILES	inhibition [%]
CCc1nn2ncccc2c1-c1ccnc(NC2CC2)n1	2.3
COC(=O)c1sc(-n2cnc3cc(OC)c(OC)cc32)cc1OCc1ccccc1C(F)(F)F	5.46
[O-][S+]1CCN(Cc2ccc(-c3ccc4ncnc(Nc5ccc(OCc6cccc(F)c6)c(Cl)c5)c4c3)o2)CC1	7.37
CCn1c(-c2nonc2N)nc2c(C#CC(C)(C)O)ncc(OC3CCNCC3)c21	4.41
CC(C)(CO)CNC(=O)c1ccc2c(c1)/C(=N/Nc1ccc(S(N)(=O)=O)cc1)C(=O)N2	2.07
CCCN1CCC(c2ccc(Nc3nc(Nc4cc(F)ccc4C(N)=O)c4cc[nH]c4n3)c(OC)c2)CC1	11.9
COc1ccc(-c2cc(-c3c[nH]nc3-c3ccccn3)ccn2)cc1	14
COc1ccc(-c2cc3c(N)ncnc3o2)cc1	-1.91
COC(=O)Nc1nc2ccc(S(=O)(=O)c3ccc(NC(=O)Nc4cc(C(F)(F)F)ccc4F)cc3)cc2[nH]1	3.35
Fc1ccc(-c2nn3ccccc3c2-c2ccncc2)cc1	28.4
CN1CCC(n2cnc(-c3ccc(F)cc3)c2-c2ccnc(N)n2)CC1	33.5
COc1cccc(-n2ncc3c(N/N=C/c4ccc(F)cc4)ncnc32)c1	3.2
Fc1cccc(COc2ccc(Nc3ncnc4sc(-c5ccco5)cc34)cc2Cl)c1	11
Fc1ccc(-c2cc(-c3c[nH]nc3-c3ccccn3)ccn2)cc1	18.4
CCCN(CCS(C)(=O)=O)Cc1ccc(-c2ccc3ncnc(Nc4ccc(OCc5cccc(F)c5)c(Cl)c4)c3c2)o1	7.63
COc1cccc(-c2c[nH]c3c(N/N=C/c4ccncc4)ncnc23)c1	11.1
CC1=C(C(=O)Nc2cc(Cl)c3[nH]ncc3c2)C(c2ccc(C(F)(F)F)cc2)CC(=O)N1 (stereo not drawn)	9.12

SMILES	inhibition [%]
CS(=O)(=O)CCNCc1coc(-c2ccc3ncnc(Nc4ccc(OCc5ccccc5)cc4)c3c2)c1	1.32
CCn1c(-c2nonc2N)nc2cnc(Oc3cccc(NC(=O)c4ccc(N(C)C)cc4)c3)cc21	2.85
CNC(=O)c1cc(-c2ccc(F)cc2)cc(-c2ccc(S(=O)(=O)N3CCCC3)cc2)c1N	9.54
O=S(=O)(CCNCc1ccc(-c2ccc3ncnc(Nc4ccc(OCc5cccc(F)c5)c(Cl)c4)c3c2)o1)c1ccccc1	7.76
N#Cc1c(NC(=O)c2ccc(F)cc2)sc2c1CCCC2	0.7
CNC(=O)c1cccc(C#Cc2cncnc2Nc2ccc(OCc3cccc(F)c3)c(Cl)c2)c1	1.66
CCn1c(-c2nonc2N)nc2c(C#CC(C)(C)O)nc(OC[C@H](N)c3ccccc3)cc21	2.95
Nc1ncc(-c2cccc(S(N)(=O)=O)c2)c2scc(-c3ccc(F)c(Cl)c3)c12	15.7
c1ccc(COc2ccc(Nc3ncnc4ccc(-c5ccco5)cc34)cc2)cc1	-0.28
N#Cc1c(NC(=O)CN2CCOCC2)sc2c1CCCC2	5.44
NS(=O)(=O)c1ccc(N/N=C2\C(=O)Nc3ccc4ncccc4c32)cc1	3.84
O=C(O[C@H]1CN[C@H](C#Cc2cc3ncnc(Nc4ccc(Cc5ccccc5)cc4)c3s2)C1)N1CCOCC1	3.19
CC(=O)Nc1cccc(C#Cc2cncnc2Nc2ccc(OCc3cccc(F)c3)c(Cl)c2)c1	-2.89
Cc1cccc(Nc2ncc(-c3ccccc3)o2)c1	4.32
FC(F)(F)c1cccc(-c2nn3ncccc3c2-c2ccnc(Nc3ccc4c(c3)OCCO4)n2)c1	31.9
CCNC(=O)O[C@H]1CN[C@H](C#Cc2cc3ncnc(Nc4ccc(OCc5cccc(F)c5)c(Cl)c4)c3s2)C1	2.32
CNC(=O)c1cncc(/C=C/c2ccccc2Cl)c1	-0.89

Each compound was assayed against Serine/threonine-protein kinase MARK1 (Homo sapiens) (UniProt Q9P0L2). Settings: at 0.1 µM.
Sequence of Serine/threonine-protein kinase MARK1 (Homo sapiens) (Q9P0L2 whole entry, looked up): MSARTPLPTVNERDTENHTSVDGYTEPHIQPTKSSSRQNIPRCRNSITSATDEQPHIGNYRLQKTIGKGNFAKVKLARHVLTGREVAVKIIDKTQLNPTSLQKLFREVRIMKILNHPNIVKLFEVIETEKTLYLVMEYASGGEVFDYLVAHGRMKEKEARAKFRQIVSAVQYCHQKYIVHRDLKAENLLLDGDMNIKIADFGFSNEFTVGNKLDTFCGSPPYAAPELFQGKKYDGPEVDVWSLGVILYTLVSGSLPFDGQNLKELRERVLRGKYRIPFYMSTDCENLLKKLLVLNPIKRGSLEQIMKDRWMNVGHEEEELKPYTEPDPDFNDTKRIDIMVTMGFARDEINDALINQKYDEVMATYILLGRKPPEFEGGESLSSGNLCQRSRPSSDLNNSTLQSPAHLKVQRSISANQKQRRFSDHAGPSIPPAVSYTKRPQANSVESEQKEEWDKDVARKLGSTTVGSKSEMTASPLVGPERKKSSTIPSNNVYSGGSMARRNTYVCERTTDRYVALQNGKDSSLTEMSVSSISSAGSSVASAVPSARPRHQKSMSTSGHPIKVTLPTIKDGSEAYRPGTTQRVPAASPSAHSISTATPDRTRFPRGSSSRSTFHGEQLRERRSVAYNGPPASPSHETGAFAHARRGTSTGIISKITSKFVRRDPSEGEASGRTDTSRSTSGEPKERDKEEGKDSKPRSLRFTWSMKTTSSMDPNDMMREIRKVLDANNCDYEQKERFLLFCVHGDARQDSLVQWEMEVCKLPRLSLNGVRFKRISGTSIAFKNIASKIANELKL

SMILES	inhibition [%]
CCc1nn2ncccc2c1-c1ccnc(NC2CC2)n1	0.89
COC(=O)c1sc(-n2cnc3cc(OC)c(OC)cc32)cc1OCc1ccccc1C(F)(F)F	2.71
[O-][S+]1CCN(Cc2ccc(-c3ccc4ncnc(Nc5ccc(OCc6cccc(F)c6)c(Cl)c5)c4c3)o2)CC1	4.1
CCn1c(-c2nonc2N)nc2c(C#CC(C)(C)O)ncc(OC3CCNCC3)c21	20.8
CC(C)(CO)CNC(=O)c1ccc2c(c1)/C(=N/Nc1ccc(S(N)(=O)=O)cc1)C(=O)N2	10.3
CCCN1CCC(c2ccc(Nc3nc(Nc4cc(F)ccc4C(N)=O)c4cc[nH]c4n3)c(OC)c2)CC1	9.11
COc1ccc(-c2cc(-c3c[nH]nc3-c3ccccn3)ccn2)cc1	5.2
COc1ccc(-c2cc3c(N)ncnc3o2)cc1	0.03
COC(=O)Nc1nc2ccc(S(=O)(=O)c3ccc(NC(=O)Nc4cc(C(F)(F)F)ccc4F)cc3)cc2[nH]1	2.26
Fc1ccc(-c2nn3ccccc3c2-c2ccncc2)cc1	1.76
CN1CCC(n2cnc(-c3ccc(F)cc3)c2-c2ccnc(N)n2)CC1	1.8
COc1cccc(-n2ncc3c(N/N=C/c4ccc(F)cc4)ncnc32)c1	3.33
Fc1cccc(COc2ccc(Nc3ncnc4sc(-c5ccco5)cc34)cc2Cl)c1	2.72
Fc1ccc(-c2cc(-c3c[nH]nc3-c3ccccn3)ccn2)cc1	4.11
CCCN(CCS(C)(=O)=O)Cc1ccc(-c2ccc3ncnc(Nc4ccc(OCc5cccc(F)c5)c(Cl)c4)c3c2)o1	0.08
COc1cccc(-c2c[nH]c3c(N/N=C/c4ccncc4)ncnc23)c1	2.74
CC1=C(C(=O)Nc2cc(Cl)c3[nH]ncc3c2)C(c2ccc(C(F)(F)F)cc2)CC(=O)N1 (stereo not drawn)	3.77

SMILES	inhibition [%]
CS(=O)(=O)CCNCc1coc(-c2ccc3ncnc(Nc4ccc(OCc5ccccc5)cc4)c3c2)c1	2.05
CCn1c(-c2nonc2N)nc2cnc(Oc3cccc(NC(=O)c4ccc(N(C)C)cc4)c3)cc21	2.53
CNC(=O)c1cc(-c2ccc(F)cc2)cc(-c2ccc(S(=O)(=O)N3CCCC3)cc2)c1N	2.14
O=S(=O)(CCNCc1ccc(-c2ccc3ncnc(Nc4ccc(OCc5cccc(F)c5)c(Cl)c4)c3c2)o1)c1ccccc1	3.69
N#Cc1c(NC(=O)c2ccc(F)cc2)sc2c1CCCC2	1.17
CNC(=O)c1cccc(C#Cc2cncnc2Nc2ccc(OCc3cccc(F)c3)c(Cl)c2)c1	-0.72
CCn1c(-c2nonc2N)nc2c(C#CC(C)(C)O)nc(OC[C@H](N)c3ccccc3)cc21	2.28
Nc1ncc(-c2cccc(S(N)(=O)=O)c2)c2scc(-c3ccc(F)c(Cl)c3)c12	3.57
c1ccc(COc2ccc(Nc3ncnc4ccc(-c5ccco5)cc34)cc2)cc1	0.18
N#Cc1c(NC(=O)CN2CCOCC2)sc2c1CCCC2	4.32
NS(=O)(=O)c1ccc(N/N=C2\C(=O)Nc3ccc4ncccc4c32)cc1	12.8
O=C(O[C@H]1CN[C@H](C#Cc2cc3ncnc(Nc4ccc(Cc5ccccc5)cc4)c3s2)C1)N1CCOCC1	1.63
CC(=O)Nc1cccc(C#Cc2cncnc2Nc2ccc(OCc3cccc(F)c3)c(Cl)c2)c1	1.42
Cc1cccc(Nc2ncc(-c3ccccc3)o2)c1	2.41
FC(F)(F)c1cccc(-c2nn3ncccc3c2-c2ccnc(Nc3ccc4c(c3)OCCO4)n2)c1	2.64
CCNC(=O)O[C@H]1CN[C@H](C#Cc2cc3ncnc(Nc4ccc(OCc5cccc(F)c5)c(Cl)c4)c3s2)C1	1.89
CNC(=O)c1cncc(/C=C/c2ccccc2Cl)c1	1.46

From ChEMBL document CHEMBL1961873, “Compounds: GSK PKIS; Assays: Nanosyn kinase panel” (2012)
